{"source": "PubChem BioAssay", "key": {"[1]": {"experiment": "endothelial E-selectin expression blockers – imaging, HUVEC, immunofluorescence, MLSMR starter and 10KST1 sets, primary screen (AID 487;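 active = visually confirmed hit in the image check and inhibition above 20%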;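 for inhibition: signal is fraction of cell area covered by stained E-selectin grains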;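 for nuclei count: 100% = median nuclei count of all wells on the same plate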)", "details": "HUVEC TNFalpha-induced E-selectin immunofluorescence imaging, at 2 µM; inhibition: stronger effect = higher value; nuclei count: measured here: cell number, toxicity"}, "[2]": {"experiment": "Primary imaging screen for DUSP6 inhibitors that restore phospho-Erk in transfected HeLa cells, chemical complementation (AID 609;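 active = compounds giving at least 50% inhibition in the cell-based MKP-3 phosphatase rescue imaging test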)", "details": "HeLa MKP-3 transfected, phospho-Erk imaging KS statistic, at 10 µM"}, "[3]": {"biological_target": "Dual specificity protein phosphatase 6 (Homo sapiens) (UniProt Q16828)", "sequence (Q16828 whole entry, looked up)": "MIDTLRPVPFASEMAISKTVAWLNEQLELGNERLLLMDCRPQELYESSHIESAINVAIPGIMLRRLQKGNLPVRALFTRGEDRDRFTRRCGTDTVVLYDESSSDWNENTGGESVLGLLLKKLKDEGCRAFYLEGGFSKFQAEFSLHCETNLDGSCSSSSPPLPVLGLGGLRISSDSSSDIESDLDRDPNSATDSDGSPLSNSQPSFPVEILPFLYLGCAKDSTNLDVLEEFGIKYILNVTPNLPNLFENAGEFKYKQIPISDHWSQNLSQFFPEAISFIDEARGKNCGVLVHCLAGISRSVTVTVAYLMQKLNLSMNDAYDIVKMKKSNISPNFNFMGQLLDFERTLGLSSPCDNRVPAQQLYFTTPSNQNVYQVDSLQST", "experiment": "Primary imaging screen for DUSP6 inhibitors that restore phospho-Erk in transfected HeLa cells, chemical complementation (AID 609);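 for inhibition: phospho-Erk level distribution per well compared with pooled transfected vehicle control wells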", "details": "HeLa MKP-3 transfected, phospho-Erk imaging KS statistic, at 10 µM, stronger effect = higher value"}, "[4]": {"biological_target": "Voltage-gated potassium channel subunit beta-2 (Rattus norvegicus) (UniProt P62483)", "sequence (P62483 whole entry, looked up)": "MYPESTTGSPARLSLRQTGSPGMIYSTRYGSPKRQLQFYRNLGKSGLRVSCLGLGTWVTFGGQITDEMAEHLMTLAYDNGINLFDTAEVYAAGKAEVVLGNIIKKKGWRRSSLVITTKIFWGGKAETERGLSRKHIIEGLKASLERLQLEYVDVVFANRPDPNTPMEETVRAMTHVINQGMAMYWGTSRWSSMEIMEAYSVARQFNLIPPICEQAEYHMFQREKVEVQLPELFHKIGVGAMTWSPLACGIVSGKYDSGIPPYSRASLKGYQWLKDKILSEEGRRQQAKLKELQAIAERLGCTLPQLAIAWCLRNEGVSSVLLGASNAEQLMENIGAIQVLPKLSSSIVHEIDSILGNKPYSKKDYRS", "experiment": "inhibitors of rat Kvbeta2 reductase activity – biochemical, NADPH fluorescence, primary screen (AID 622;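 active = fluorescence slope higher than the sample average by over 3 SD, cut at about -0.22 in these data, passing the limit was not always enough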;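 note: slope of raw intensity against log time taken from 70 to 1610 s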)", "details": "recombinant KvBeta, 4-cyanobenzaldehyde reduction, at 10 µM, stronger effect = higher value"}, "[5]": {"biological_target": "Voltage-gated potassium channel subunit beta-2 (Rattus norvegicus) (UniProt P62483)", "experiment": "enhancers of rat Kvbeta2 NADPH turnover – biochemical, NADPH fluorescence, primary screen (AID 623;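 active = NADPH fluorescence slope more negative than the mean of all samples by about 3 SD, 99.7% confidence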;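 note: fluorescence intensity change per second fitted from 20 to 320 s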)", "details": "Recombinant KvBeta, NADPH fluorescence decrease slope, 10 min; at 10 µM; stronger effect = lower value"}, "[6]": {"biological_target": "Alpha-2C adrenergic receptor (Homo sapiens) (UniProt P18825)", "sequence (P18825 whole entry, looked up)": "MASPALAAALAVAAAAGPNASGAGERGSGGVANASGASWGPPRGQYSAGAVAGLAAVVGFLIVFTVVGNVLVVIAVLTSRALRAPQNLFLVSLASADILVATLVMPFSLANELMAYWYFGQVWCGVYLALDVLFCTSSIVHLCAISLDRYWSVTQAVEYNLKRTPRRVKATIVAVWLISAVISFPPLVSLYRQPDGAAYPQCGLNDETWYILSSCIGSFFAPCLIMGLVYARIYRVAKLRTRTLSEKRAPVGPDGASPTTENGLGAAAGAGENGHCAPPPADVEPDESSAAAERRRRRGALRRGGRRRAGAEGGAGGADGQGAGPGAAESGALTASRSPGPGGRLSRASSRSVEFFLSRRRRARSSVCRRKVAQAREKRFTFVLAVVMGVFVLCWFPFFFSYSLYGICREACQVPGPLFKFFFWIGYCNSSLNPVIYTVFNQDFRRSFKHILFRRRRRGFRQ", "experiment": "compounds altering alpha2C-coupled GIRK flux – cell-based, HEK293 alpha2C/GIRK1/2, thallium flux, primary screen (AID 624;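 active = fluorescence slope after compound addition differing from the mean of all screened samples at 99.7% confidence, in either direction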;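 note: slope of fluorescence ratio to pre-addition baseline per second over 15 to 24 s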)", "details": "thallium flux BTC fluorescence, at 10 µM, actives lie on both sides"}, "[7]": {"experiment": "inhibitors of larval lipid processing in zebrafish, primary screen, whole organism, PED6 fluorescence, gall bladder and intestine (AID 686;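 active = a full or partial loss of lipid-probe fluorescence in the fish gall bladder, intestine or both, judged by eye; inactive = no fluorescence loss, or compound toxic to the fish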;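 note: larvae 5 to 7 days old with five fish per well; signal comes from phospholipase A2 cleavage of quenched PED6 carried via bile; overnight exposure to compound and PED6 before scoring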)", "details": "Zebrafish larvae PED6 lipid processing, fluorescence scoring"}, "[8]": {"experiment": "loss of swimming-algae plug formation – whole organism, Chlamydomonas reinhardtii, WT vs cilia-less mutant, absorbance, 96-well, primary screen (AID 463189);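 note: 0% = wild type cc124 cells in DMSO and 100% = ciliumless bld1 mutant cells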", "details": "Chlamydomonas reinhardtii gravitaxis, OD600 absorbance, 2 days; at 10 µM; stronger effect = higher value"}, "[9]": {"experiment": "blockers of RIG-like receptor reporter activation – cell-based, Sendai virus stimulus, luciferase, 10K MLSCN set, TLR/RLR signaling modifier project, primary screen (AID 602276;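 active = inhibition at or above 50% at 10 µM; inactive = inhibition below 50%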;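 note: firefly luciferase from ISG56 promoter only with Renilla not read in this screen; 0% = Sendai virus plus DMSO and 100% = medium plus DMSO without virus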)", "details": "HEK293 RL24 IRF3 luciferase reporter, at 10 µM, stronger effect = higher value"}, "[10]": {"experiment": "TLR3 IRF3 reporter activation blockers – cell-based, poly I:C stimulus, luciferase, 10K MLSCN set, primary screen (AID 602277;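 active = inhibition of the reporter signal at or above 50%; inactive = inhibition below 50%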)", "details": "HEK293-TLR3 RL24 IRF3 luciferase reporter, at 10 µM, stronger effect = higher value"}, "[11]": {"experiment": "reduction of polyQ htt aggregates in cells – imaging, exon1htt(103Q)mCFP cells, high-content imaging, primary screen (AID 483;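 active = visual image review flags a hit and inhibition of aggregation exceeds 20%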;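 note: compound exposure lasted 3 days before fixation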;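 for nuclei count: percent of the per-plate median nuclei count of sample wells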)", "details": "exon1htt(103Q)mCFP cell line, aggregate imaging, at 2 µM; inhibition of aggregation: stronger effect = higher value; nuclei count: measured here: cell count, toxicity"}, "[12]": {"details": "measured here: cell density z-score"}, "[13]": {"details": "measured here: nuclear c-Myc green intensity z-score"}, "[14]": {"details": "measured here: nuclear pErk red intensity z-score, stronger effect = higher value"}}, "note": "Where “and” joins values, the source holds several entries; their conditions need not be identical. Equal values may be shown once. Calls of active or inactive are those of the source.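 Rule for the calls, unless noted: active = inhibition at or above 50% relative to wild type and mutant plate controls; inactive = inhibition below 50%.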"}
{"smiles": "O=C1CC[C@@]2(O)[C@H]3Cc4ccc(O)c5c4[C@@]2(CCN3CC2CC2)[C@H]1O5", "values": [{"measurement": "inhibition", "setting": "[1]", "result": "-64.2% (inactive)"}, {"measurement": "nuclei count", "setting": "[1]", "result": 120, "unit": "%"}, {"measurement": "z-score", "setting": "[2]; [12]", "result": 1.03}, {"measurement": "z-score", "setting": "[2]; [13]", "result": 0.419}, {"measurement": "z-score", "setting": "[2]; [14]", "result": 0.423}, {"measurement": "inhibition", "setting": "[3]", "result": "11.3% (inactive)"}, {"measurement": "fluorescence slope", "setting": "[4]", "result": "-0.463 (inactive)"}, {"measurement": "NADPH fluorescence slope", "setting": "[5]", "result": "-9.1e-06 (inactive)"}, {"measurement": "slope", "setting": "[6]", "result": "0.0048 (inactive)"}, {"measurement": "outcome", "setting": "[7]", "result": "inactive"}, {"measurement": "inhibition", "setting": "[8]", "result": "17.1% (inactive)"}, {"measurement": "inhibition", "setting": "[9]", "result": "10.3% (inactive)"}, {"measurement": "inhibition", "setting": "[10]", "result": "48.8% (inactive)"}]}
{"smiles": "C[N+]1(C)C2CC(OC(=O)[C@H](CO)c3ccccc3)CC1C1OC12", "note": "(some centres undefined)", "values": [{"measurement": "inhibition", "setting": "[8]", "result": "-8.63% (inactive) and 9.74% (inactive)"}]}
{"smiles": "c1ccc2c(N3CCNCC3)cccc2c1", "values": [{"measurement": "inhibition", "setting": "[8]", "result": "5.44% (inactive)"}]}
{"smiles": "C[N+]1(C)[C@@H]2CC[C@H]1CC(OC(=O)C(CO)c1ccccc1)C2", "note": "(some centres undefined)", "values": [{"measurement": "inhibition of aggregation", "setting": "[11]", "result": "-2.8% (inactive)"}, {"measurement": "nuclei count", "setting": "[11]", "result": 112, "unit": "%"}, {"measurement": "inhibition", "setting": "[1]", "result": "-82.3% (inactive) and -114% (inactive)"}, {"measurement": "nuclei count", "setting": "[1]", "result": "123% and 124%"}, {"measurement": "z-score", "setting": "[2]; [12]", "result": "-1.12 and 0.779"}, {"measurement": "z-score", "setting": "[2]; [13]", "result": "0.388 and 0.223"}, {"measurement": "z-score", "setting": "[2]; [14]", "result": "-0.779 and -1.81"}, {"measurement": "inhibition", "setting": "[3]", "result": "1.48% (inactive) and 15.3% (inactive)"}, {"measurement": "fluorescence slope", "setting": "[4]", "result": "-0.509 (inactive) and -0.518 (inactive)"}, {"measurement": "NADPH fluorescence slope", "setting": "[5]", "result": "-2.9e-05 (inactive) and -4.5e-05 (inactive)"}, {"measurement": "slope", "setting": "[6]", "result": "0.005 (inactive) and 0.00423 (inactive)"}, {"measurement": "outcome", "setting": "[7]", "result": "inactive"}, {"measurement": "inhibition", "setting": "[8]", "result": "30.8% (inactive) and -7.87% (inactive)"}, {"measurement": "inhibition", "setting": "[9]", "result": "13.4% (inactive) and 12.2% (inactive)"}, {"measurement": "inhibition", "setting": "[10]", "result": "35.7% (inactive) and 30.4% (inactive)"}]}
{"smiles": "Oc1ccc2c3c1O[C@H]1c4oc5ccccc5c4C[C@@]4(O)C(C2)N(CC2CC2)CCC314", "note": "(some centres undefined)", "values": [{"measurement": "inhibition", "setting": "[8]", "result": "3.38% (inactive)"}]}
{"smiles": "O=C1CC[C@@]2(O)C3Cc4ccc(O)c5c4C2(CCN3CC2CC2)[C@H]1O5", "note": "(some centres undefined)", "values": [{"measurement": "inhibition", "setting": "[8]", "result": "-3.7% (inactive)"}]}
{"smiles": "COc1ccc(Cc2nccc3cc(OC)c(OC)cc23)cc1OC", "values": [{"measurement": "inhibition of aggregation", "setting": "[11]", "result": "-8.7% (inactive)"}, {"measurement": "nuclei count", "setting": "[11]", "result": 110, "unit": "%"}, {"measurement": "inhibition", "setting": "[1]", "result": "-204% (inactive)"}, {"measurement": "nuclei count", "setting": "[1]", "result": 140, "unit": "%"}, {"measurement": "z-score", "setting": "[2]; [12]", "result": 1.76}, {"measurement": "z-score", "setting": "[2]; [13]", "result": -0.33}, {"measurement": "z-score", "setting": "[2]; [14]", "result": -0.255}, {"measurement": "inhibition", "setting": "[3]", "result": "9.37% (inactive)"}, {"measurement": "fluorescence slope", "setting": "[4]", "result": "-0.442 (inactive)"}, {"measurement": "NADPH fluorescence slope", "setting": "[5]", "result": "-7e-05 (inactive)"}, {"measurement": "slope", "setting": "[6]", "result": "0.00447 (inactive)"}, {"measurement": "outcome", "setting": "[7]", "result": "inactive; toxic"}, {"measurement": "inhibition", "setting": "[8]", "result": "-20% (inactive) and 8.29% (inactive)"}, {"measurement": "inhibition", "setting": "[9]", "result": "-5.8% (inactive)"}, {"measurement": "inhibition", "setting": "[10]", "result": "-3.94% (inactive)"}]}
{"smiles": "O=C(O)c1nn(Cc2ccc(Cl)cc2Cl)c2ccccc12", "values": [{"measurement": "inhibition", "setting": "[8]", "result": "-0.768% (inactive)"}]}
{"smiles": "O=C(O)c1cc[c]([Hg][Cl])cc1", "values": [{"measurement": "inhibition", "setting": "[8]", "result": "9.04% (inactive)"}]}
